Cardio protect: modulators protecting cardiomyocytes from myocardial damage | protection from H2O2 cell death, % at 20 µM | hit rate 0.63% among 360,000 | H9c2 cardiomyocytes, H2O2 injury protection, ATPLite, 2 h;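 active = compounds giving at least 50% protection of heart cells from peroxide-induced death in the single-dose screen, raw or plate-pattern-corrected value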;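 also: 0% = DMSO wells with peroxide and 100% = DMSO wells without peroxide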
TAG inh: inhibitors of triacylglycerol accumulation; H9c2 cells, Nile Red lipid (TAG) fluorescence; cells loaded with 200 µM oleic acid; inhibition, % at 12.5 µM; hit rate 0.66% among 230,000; AID 651582;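 active = pattern-corrected inhibition of lipid staining of at least 50% with the nuclear-stain viability signal not falling by more than 50%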;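 also: 0% = DMSO wells and 100% = triacsin C control wells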
Gli-Sufu antag: blocks Gli-Sufu signaling in a luciferase reporter. Sufu-KO-LIGHT fibroblasts, Gli luciferase reporter luminescence. inhibition, % at 5 µM. hit rate 0.74% among 340,000. AID 588413;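 active = inhibition above about 55%, limit read from the data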;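 also: 0% = DMSO-treated cells and 100% = wells with medium but no cells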
Jurkat NFkB inh: lowers PMA/ionomycin-induced NF-kB signal in Jurkat cells | PMA/ionomycin-induced NF-kB luciferase reporter, luminescence | inhibition, % at 4 µM | hit rate 0.53% among 330,000 | AID 435003; in the data active = inhibition above about 50%
697 NFkB inh: lowers PMA/ionomycin-induced NF-kB signal in 697 B cells; 697 B-cell NF-kB luciferase reporter, 16 h; inhibition, % at 4 µM; hit rate 0.33% among 330,000; AID 435022; in the data active = inhibition above about 35%
COUP-TFII inh: blocks human COUP-TFII nuclear receptor; P24468; HEK293T NGFI-A luciferase reporter, luminescence; inhibition, % at 8.6 µM; hit rate 0.7% among 370,000;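 active = inhibition above a per-plate cutoff, mean inhibition of test wells between control levels plus 3 SD, cut at about 38% in these data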;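 also: cells cotransfected with COUP-TFII expression vector driving the NGFI-A reporter; 0% = median of COUP-TF2 test wells and 100% = reporter-only cells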
Target sequence (P24468 whole entry, looked up): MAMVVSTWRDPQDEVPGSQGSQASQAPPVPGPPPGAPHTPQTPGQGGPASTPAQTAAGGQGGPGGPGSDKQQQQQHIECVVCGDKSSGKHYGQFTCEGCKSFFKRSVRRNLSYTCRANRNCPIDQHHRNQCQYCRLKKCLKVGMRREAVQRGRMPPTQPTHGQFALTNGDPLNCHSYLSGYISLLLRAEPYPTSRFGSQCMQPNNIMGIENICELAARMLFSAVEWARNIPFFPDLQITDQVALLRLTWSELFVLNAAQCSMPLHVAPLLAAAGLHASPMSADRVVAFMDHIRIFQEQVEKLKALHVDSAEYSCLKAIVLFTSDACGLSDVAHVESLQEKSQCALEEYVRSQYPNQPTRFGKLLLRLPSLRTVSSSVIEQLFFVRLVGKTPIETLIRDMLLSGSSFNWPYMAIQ
Gli antag conf: Gli-SUFU antagonism confirmation, single concentration; Sufu-KO-LIGHT cells, Gli luciferase reporter, luminescence; inhibition, % at 5 µM; hit rate 40% among 2,500; shares compounds with Gli-Sufu antag;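 active = mean inhibition at 5 µM reaching about 45%, limit read from the data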;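 also: plate controls were DMSO-treated cells for no effect and wells lacking cells for full effect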
Gli cytotox: cytotoxic in Gli-SUFU antagonist counter-screen. shares compounds with Gli-Sufu antag. hit rate 32% among 2,500. Sufu-KO-LIGHT cells cytotoxicity, ATP luminescence. cytotoxicity, % at 5 µM;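 active = mean cytotoxicity at 5 µM above about 25%, limit read from the data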;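 also: cells exposed to compound overnight for roughly 16 to 18 hours; plate controls were DMSO wells with cells for no effect and medium without cells for full effect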
Wnt3a counter: Wnt3a reporter inhibition counter-screen; shares compounds with Gli-Sufu antag; Wnt-LIGHT cells, Wnt3a-driven luciferase reporter, luminescence; inhibition, % at 6.25 µM; hit rate 20% among 2,500;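 active = mean inhibition above about 25%, limit read from the data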
* = called active by the depositor; · = no result given. An excerpt weighted towards active compounds, which were near 2.6% of everything screened.

SMILES	Cardio protect	TAG inh	Gli-Sufu antag	Jurkat NFkB inh	697 NFkB inh	COUP-TFII inh	Gli antag conf	Gli cytotox	Wnt3a counter
CCN(CC)S(=O)(=O)c1cccc(NC(=O)CNc2cccc(S(=O)(=O)N3CCOCC3)c2)c1	-14	-10	63*	49	29	·	69*	25*	29*
COc1nnc(-c2ccc(N3CCCCC3)c(N)c2)c2ccccc12	-14	-29	53	-13	-59	-4	59*	19	-36
O=C(Nc1ccc(C(F)(F)F)cc1)C1CCN(S(=O)(=O)c2ccc(N3CCCC3=O)cc2)CC1	-11	·	77*	46	15	-4	79*	18	3
CCOc1cccc(-c2c(C(=O)N/N=C(\C)c3ccccn3)nnn2-c2nonc2N)c1	51*	·	75*	·	·	1	86*	51*	88*
COc1ccc(-c2nc(CS(=O)(=O)CC(=O)NCCCN3CCN(C)CC3)c(C)o2)cc1	0	·	53	-14	-61	8	11	10	-2
COc1cc([N+](=O)[O-])cc(/C=N/NC(=O)C(C)Nc2cccc(C)c2)c1O (stereo not drawn)	30	2	-2	-1	27	9	·	·	·
c1ccc(-c2nnc(-c3ccccn3)nn2)nc1	-11	3	-104	-75	-108	-46	·	·	·
Cc1ccc(-c2csc3nc[nH]c(=S)c23)cc1	43	·	2	2	6	-1	·	·	·
CCCCNC(=O)C[C@H]1C[C@@]2(C(=O)OC)C(=C[C@H](C3CCCC3)O[C@@H]2C)N(Cc2cccc3ccccc23)C1=O	·	·	·	·	·	4	·	·	·
CCN1CCCC1CNc1ncnc2c1[nH]c1ccc(Cl)cc12 (stereo not drawn)	-11	26	52	-27	-28	-9	40	13	-95
CCOC(=O)N1CCN(C(=O)CCCCCn2c(=S)[nH]c3ccsc3c2=O)CC1	3	-2	69*	-5	14	-5	27	2	26*
O=C(CCl)N1CCN2C(=O)c3ccccc3C12c1ccc(Cl)cc1 (stereo not drawn)	-11	14	3	-5	-3	6	·	·	·
COc1cc(/C=C2/NC(=O)N(c3cccc(Cl)c3)C2=O)ccc1O	-4	·	75*	30	14	1	80*	23	46*
O=C1c2ccccc2C2Cc3nnccc3CN12 (stereo not drawn)	·	·	·	·	·	-1	·	·	·
CCOc1ccc(-c2cc(CCCC(=O)NCCc3ccccc3)no2)cc1	-11	30	12	-16	33	34	·	·	·
CCOC(=O)N1CCN(C(=O)CCCn2c(=S)[nH]c3ccsc3c2=O)CC1	3	23	-36	-10	18	27	·	·	·
C[C@H]1[C@H](NC(=O)c2cccc(Cl)c2)CC[C@@]23CCCN2C(=O)CCC[C@@H]13	·	·	·	·	·	-3	·	·	·
Nc1ccc(Br)cc1-c1nc2ccccc2[nH]c1=O	-23	-21	52	-21	-14	0	69*	34*	7
CC(C)Sc1nc(-c2ccccc2)cc(=O)[nH]1	0	2	69*	18	11	4	22	4	3
COc1cccc2sc(=NC(=O)CS(=O)(=O)c3ccc(Cl)cc3)n(C)c12	-19	-29	73*	40	-34	-5	79*	29*	40*
CCCCOCCCNC(=O)C[C@H]1C(=O)N(Cc2ccc(OC)cc2)C2=CCCC[C@@]21C(=O)OCC	·	·	·	·	·	6	·	·	·
O=C(CN1CCCc2ccccc21)N/N=C/c1ccccc1	-3	-8	-8	-64	-30	-4	·	·	·
O=C(C[n+]1cc(-c2ccccc2)n2c1CCCCC2)c1ccc(Br)cc1	-31	4	31	10	7	-10	·	·	·
COC(=O)C1=C(C)N(C)C(=NCc2ccc3c(c2)OCO3)NC1c1ccc(F)cc1 (stereo not drawn)	·	·	·	·	·	-11	·	·	·
